# According to ChEMBL document CHEMBL3988442, “University of Dundee, Small-Polar-MMV Screening Library” (2021):
# For some of these results: Measured potencies and affinities stand elsewhere.
# Key:
# Set-up in all cases: scale not given: direction of the effect not stated beside the values
# [1] = target: Protein translocase subunit SecA (Escherichia coli (strain K12)) (UniProt P10408); assay: Assay to Identify E. coli SecA ATPase Inhibitors; format: functional; details: 30 µM
# [2] = target: T1, Ubiquitin-activating enzyme e1, putative (Leishmania donovani (strain BPK282A1)) (UniProt E9BSI1); assay: Leishmania donovani Ubiquitin Activating Enzyme (LdE1); format: functional; details: 30 µM
# T1 sequence (whole entry): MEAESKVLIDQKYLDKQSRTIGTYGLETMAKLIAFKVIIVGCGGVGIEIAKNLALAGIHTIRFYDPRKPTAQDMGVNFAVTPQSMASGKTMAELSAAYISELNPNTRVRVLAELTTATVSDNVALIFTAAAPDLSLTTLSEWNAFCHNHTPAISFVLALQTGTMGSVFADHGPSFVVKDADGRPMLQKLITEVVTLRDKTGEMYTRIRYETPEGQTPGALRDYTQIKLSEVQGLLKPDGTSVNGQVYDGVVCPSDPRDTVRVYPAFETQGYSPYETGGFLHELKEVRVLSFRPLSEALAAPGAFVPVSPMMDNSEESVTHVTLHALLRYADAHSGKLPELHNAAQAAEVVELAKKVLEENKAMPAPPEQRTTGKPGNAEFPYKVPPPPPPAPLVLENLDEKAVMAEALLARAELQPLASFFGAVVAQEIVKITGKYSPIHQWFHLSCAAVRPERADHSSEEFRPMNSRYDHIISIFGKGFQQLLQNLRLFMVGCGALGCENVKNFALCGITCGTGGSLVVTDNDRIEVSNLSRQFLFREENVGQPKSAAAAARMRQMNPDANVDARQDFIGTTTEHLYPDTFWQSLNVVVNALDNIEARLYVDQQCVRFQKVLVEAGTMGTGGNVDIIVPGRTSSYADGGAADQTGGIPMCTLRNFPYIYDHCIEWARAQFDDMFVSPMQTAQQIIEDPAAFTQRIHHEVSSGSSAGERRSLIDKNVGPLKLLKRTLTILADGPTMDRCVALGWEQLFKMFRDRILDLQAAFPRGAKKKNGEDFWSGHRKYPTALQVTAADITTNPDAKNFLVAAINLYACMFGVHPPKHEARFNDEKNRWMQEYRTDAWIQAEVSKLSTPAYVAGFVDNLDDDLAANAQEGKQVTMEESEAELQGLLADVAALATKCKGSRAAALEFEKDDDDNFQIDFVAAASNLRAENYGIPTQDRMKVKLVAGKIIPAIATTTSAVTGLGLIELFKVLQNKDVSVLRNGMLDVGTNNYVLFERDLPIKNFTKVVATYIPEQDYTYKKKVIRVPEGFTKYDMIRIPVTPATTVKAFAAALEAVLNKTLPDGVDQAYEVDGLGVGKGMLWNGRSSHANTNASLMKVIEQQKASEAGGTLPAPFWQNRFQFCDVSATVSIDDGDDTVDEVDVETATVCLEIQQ
# [3] = target: AMP-activated protein kinase, AMPK (Homo sapiens) (UniProt P54646+O43741+P54619+Q9UGJ0+Q9Y478+Q13131+Q9UGI9); assay: AMP-dependent Kinase enzyme assay. An in vitro enzyme assay that detects ADP turnover that is directly proportional to AMPK activity. This uses naive AMPK that is activated during the assay with MK-8722; format: functional; details: 30 µM
# [4] = target: Sialic acid-binding Ig-like lectin 9 (Homo sapiens) (UniProt Q9Y336); assay: Hs-Siglec9 ALPHAscreen SOP 20170721; details: 10 µM
# Sialic acid-binding Ig-like lectin 9 (Homo sapiens), sequence (Q9Y336 whole entry): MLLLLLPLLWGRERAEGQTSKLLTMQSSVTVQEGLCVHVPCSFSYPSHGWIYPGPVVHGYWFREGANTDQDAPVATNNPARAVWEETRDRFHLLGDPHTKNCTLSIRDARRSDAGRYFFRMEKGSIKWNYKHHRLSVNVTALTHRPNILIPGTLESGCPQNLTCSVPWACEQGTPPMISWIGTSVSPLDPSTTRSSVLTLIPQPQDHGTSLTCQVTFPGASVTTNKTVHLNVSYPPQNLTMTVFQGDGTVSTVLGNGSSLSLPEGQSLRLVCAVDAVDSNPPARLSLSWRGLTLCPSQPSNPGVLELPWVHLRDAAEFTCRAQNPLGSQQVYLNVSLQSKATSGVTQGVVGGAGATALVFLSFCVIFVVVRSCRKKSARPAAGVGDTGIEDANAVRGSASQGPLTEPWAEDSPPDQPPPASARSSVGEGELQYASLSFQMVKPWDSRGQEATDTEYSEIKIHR
# [5] = test system: Trypanosoma cruzi; assay: Trypanosoma cruzi phosphomannomutase and mannose-1-phosphate guanylyltransferase assay; format: functional; details: 10 µM
# [6] = target: T2, Arginase-2, mitochondrial (Homo sapiens) (UniProt P78540); assay: in vitro enzyme assay to detect the production of urea directly proportional to the activity of Arginase II; format: functional; details: 33.3 µM; note: in the data most compounds retested in dose-response had high values
# T2 sequence (whole entry): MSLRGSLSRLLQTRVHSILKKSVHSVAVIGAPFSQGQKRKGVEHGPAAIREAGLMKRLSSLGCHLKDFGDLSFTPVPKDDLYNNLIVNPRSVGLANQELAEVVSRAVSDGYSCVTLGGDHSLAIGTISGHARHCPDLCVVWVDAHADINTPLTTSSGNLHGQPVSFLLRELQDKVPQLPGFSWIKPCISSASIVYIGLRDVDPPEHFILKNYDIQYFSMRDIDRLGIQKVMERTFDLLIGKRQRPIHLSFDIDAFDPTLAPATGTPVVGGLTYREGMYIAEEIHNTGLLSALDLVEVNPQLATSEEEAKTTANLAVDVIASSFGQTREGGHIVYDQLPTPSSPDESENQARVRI
# [7] = target: T3, Proteasome subunit beta (Trypanosoma cruzi) (UniProt O96673); assay: Trypanosoma cruzi proteasome chymotrypsin-like activity (TcProtChymo) assay.; note: in the data most compounds retested in dose-response had high values; format: functional; details: 9.37 µM
# T3 sequence (whole entry): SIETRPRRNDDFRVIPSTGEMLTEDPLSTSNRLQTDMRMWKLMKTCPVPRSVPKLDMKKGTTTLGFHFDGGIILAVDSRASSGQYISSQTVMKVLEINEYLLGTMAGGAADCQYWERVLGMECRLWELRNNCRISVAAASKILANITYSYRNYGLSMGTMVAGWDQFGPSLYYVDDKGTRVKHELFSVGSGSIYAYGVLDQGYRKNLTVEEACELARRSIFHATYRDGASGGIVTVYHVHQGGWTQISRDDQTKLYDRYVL
# [8] = organism: Homo sapiens; assay: To identify inhibition of the IFN signalling (Jak-Stat) pathway via expression of an eGFP reporter gene under the control of an IFN-stimulated response element (ISRE) containing MxA promoter.; format: functional; details: 30 µM
# [9] = target: T4, Tyrosyl-tRNA synthetase, putative (Trypanosoma cruzi (strain CL Brener)) (UniProt Q4DSP6); assay: Trypanosoma cruzi tyrosyl tRNA synthetase (TcYRS) _High Tyrosine SOP; format: functional; details: 30 µM; note: in the data most compounds retested in dose-response had high values
# T4 sequence (whole entry): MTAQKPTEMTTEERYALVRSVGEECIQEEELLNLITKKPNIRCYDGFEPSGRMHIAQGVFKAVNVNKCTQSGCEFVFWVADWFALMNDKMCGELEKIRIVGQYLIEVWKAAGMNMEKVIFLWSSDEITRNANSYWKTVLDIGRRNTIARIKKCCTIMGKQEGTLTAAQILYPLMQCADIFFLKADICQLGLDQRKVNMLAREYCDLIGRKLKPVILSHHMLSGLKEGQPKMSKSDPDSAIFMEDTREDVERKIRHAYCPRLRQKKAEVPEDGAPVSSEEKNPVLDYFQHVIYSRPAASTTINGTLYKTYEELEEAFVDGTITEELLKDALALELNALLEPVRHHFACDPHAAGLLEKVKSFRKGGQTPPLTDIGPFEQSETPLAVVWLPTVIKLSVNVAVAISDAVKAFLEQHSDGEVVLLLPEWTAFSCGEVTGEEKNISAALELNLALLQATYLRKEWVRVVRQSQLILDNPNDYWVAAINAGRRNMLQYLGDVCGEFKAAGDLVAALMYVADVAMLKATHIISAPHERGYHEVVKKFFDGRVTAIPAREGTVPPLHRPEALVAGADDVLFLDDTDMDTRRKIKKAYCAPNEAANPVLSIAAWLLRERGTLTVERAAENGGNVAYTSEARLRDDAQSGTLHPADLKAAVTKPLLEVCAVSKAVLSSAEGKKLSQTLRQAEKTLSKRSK
# [10] = target: T4, Tyrosyl-tRNA synthetase, putative (Trypanosoma cruzi (strain CL Brener)); assay: Trypanosoma cruzi tyrosyl tRNA synthetase (TcYRS) SOP; format: functional; details: 30 µM
# [11] = target: Chromo domain-containing protein 1 (Saccharomyces cerevisiae (strain ATCC 204508 / S288c) (Baker's yeast)) (UniProt P32657); assay: ScCHD-1 Enzyme Inhibition Assay; format: functional; details: 30 µM; note: in the data most compounds retested in dose-response had high values
# Chromo domain-containing protein 1 (Saccharomyces cerevisiae (strain ATCC 204508 / S288c) (Baker's yeast)), sequence (P32657 whole entry, the tested form may be a part): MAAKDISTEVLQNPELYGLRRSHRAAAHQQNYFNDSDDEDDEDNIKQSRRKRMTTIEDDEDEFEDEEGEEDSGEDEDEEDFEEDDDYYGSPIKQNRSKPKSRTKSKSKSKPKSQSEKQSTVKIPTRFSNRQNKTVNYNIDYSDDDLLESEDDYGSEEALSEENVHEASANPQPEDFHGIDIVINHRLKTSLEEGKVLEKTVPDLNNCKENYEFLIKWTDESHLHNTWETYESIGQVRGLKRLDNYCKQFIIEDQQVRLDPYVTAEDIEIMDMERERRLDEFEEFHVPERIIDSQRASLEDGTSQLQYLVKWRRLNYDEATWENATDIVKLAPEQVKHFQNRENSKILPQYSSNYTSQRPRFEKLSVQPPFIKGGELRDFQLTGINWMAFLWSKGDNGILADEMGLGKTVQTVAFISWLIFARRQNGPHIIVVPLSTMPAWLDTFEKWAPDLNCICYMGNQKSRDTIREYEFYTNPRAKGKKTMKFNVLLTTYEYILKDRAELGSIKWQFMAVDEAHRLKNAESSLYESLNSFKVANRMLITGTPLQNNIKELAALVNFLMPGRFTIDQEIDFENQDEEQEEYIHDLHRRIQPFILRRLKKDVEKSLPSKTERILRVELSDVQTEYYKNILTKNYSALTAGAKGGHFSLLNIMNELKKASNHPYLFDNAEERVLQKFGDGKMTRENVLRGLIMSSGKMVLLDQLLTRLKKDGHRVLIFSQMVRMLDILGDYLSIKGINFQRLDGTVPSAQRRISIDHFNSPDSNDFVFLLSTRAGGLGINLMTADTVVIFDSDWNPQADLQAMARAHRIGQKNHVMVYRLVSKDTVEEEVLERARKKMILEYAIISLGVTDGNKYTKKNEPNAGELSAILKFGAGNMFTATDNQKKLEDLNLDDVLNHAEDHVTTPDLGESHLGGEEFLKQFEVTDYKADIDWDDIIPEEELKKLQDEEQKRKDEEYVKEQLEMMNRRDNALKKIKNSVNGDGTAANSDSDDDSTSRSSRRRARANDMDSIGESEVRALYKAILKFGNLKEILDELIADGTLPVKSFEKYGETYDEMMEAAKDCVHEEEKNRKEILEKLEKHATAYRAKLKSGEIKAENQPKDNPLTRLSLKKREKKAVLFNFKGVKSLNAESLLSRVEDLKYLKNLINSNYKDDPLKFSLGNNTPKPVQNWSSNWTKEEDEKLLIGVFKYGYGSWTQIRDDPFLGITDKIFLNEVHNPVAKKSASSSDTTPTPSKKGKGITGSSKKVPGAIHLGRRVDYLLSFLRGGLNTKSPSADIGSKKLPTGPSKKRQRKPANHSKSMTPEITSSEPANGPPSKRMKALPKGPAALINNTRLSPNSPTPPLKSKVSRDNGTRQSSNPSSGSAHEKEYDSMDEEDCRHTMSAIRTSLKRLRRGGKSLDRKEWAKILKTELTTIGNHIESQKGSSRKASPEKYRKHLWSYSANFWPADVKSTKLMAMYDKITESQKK
# Protein translocase subunit SecA (Escherichia coli (strain K12)), sequence (P10408 whole entry): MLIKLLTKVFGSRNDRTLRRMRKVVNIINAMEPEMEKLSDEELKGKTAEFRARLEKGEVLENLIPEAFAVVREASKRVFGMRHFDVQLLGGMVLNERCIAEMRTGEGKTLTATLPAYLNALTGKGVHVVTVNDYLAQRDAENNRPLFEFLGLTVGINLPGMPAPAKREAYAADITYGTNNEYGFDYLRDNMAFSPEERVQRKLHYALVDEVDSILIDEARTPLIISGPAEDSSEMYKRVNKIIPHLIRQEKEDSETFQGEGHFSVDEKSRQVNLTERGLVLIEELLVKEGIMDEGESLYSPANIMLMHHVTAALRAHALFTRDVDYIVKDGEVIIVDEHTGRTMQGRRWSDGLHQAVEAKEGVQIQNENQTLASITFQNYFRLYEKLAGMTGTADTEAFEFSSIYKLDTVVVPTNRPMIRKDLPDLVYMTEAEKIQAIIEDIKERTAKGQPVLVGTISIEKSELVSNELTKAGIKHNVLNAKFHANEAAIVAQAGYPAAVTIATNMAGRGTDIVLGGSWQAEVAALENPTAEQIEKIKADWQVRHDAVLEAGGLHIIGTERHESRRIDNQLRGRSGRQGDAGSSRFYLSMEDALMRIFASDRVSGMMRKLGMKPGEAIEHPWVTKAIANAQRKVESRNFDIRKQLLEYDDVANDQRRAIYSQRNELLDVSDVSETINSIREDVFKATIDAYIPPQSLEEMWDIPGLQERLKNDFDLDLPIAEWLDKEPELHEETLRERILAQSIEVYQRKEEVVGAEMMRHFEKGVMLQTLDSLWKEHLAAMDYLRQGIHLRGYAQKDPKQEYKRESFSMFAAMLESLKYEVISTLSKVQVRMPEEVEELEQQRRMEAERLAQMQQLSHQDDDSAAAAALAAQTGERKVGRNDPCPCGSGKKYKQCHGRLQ
SMILES,Percent Effect [1] [%],Percent Effect [2] [%],Percent Effect [3] [%],Percent Effect [4] [%],Percent Effect [5] [%],Percent Effect [6] [%],Percent Effect [7] [%],Percent Effect [8] [%],Percent Effect [9] [%],Percent Effect [10] [%],Percent Effect [11] [%]
COc1ccccc1C1(C(=O)NCCN2CCOCC2)CCOCC1,-0.484,10.8,-1.78,-1.23,-0.0943,-2.81,12.4,-15.9,3.45,13.6,-7.26
CC1Cc2ccccc2N1Cc1occc1C(=O)OCC(N)=O (stereo not given),-4.31,11,7.16,10.7,4.56,-3.99,5.91,17,8.33,13.6,-3.53
O=C(c1cnccn1)N1CCOC2(CCN(Cc3ccsc3)CC2)C1,-1.55,0,2.03,7.22,1.16,-52.1,0,-18.7,2.08,2.5,-4.34
CC(C)N1CCCC(CCCc2ccccn2)(C(=O)O)C1 (stereo not given),-3.09,6.76,15.5,0.499,-1.98,-0.696,12.3,-2.07,10.8,14.3,4.56
C[C@@H]1CN(C(=O)c2ccc(C#N)nc2)CC[C@@]1(O)C1CCOCC1,-2.31,5.41,-1.11,17.6,6.18,10.5,3.45,14.3,5.82,9.76,-1.75
Cc1nn(C)c(C)c1CNC1CCOc2ccccc21 (stereo not given),-2.99,5.41,-3.93,-3.92,-4.01,-1.74,13.7,20,0,8.64,-2.87
CC(C)c1nc(C(=O)N2CCOCC2CC(=O)c2ccco2)c[nH]1 (stereo not given),2.93,-2.63,4.64,2.67,0.682,0,8.92,-8.33,5.32,0,1.37
Cc1nc(C2CCCN2C(=O)c2ccccc2)ncc1C(N)=O (stereo not given),-3.32,10.7,3.14,7.6,1.97,-3.96,3.79,22.3,5.32,14.1,-6.6
CC(O)CN1CCN(C(=O)c2ccn(-c3cccc(Cl)c3)n2)CC1 (stereo not given),-5.56,-2.6,12.7,-7.86,-6.93,1.07,1.18,26.4,-1.94,-9.76,-1.68
CCC(C)c1noc(C2CCN(C(=O)c3cccnc3)CC2)n1 (stereo not given),-3.05,7.79,0.731,6.36,-0.0983,-9.65,14.8,-14.3,5.38,11.1,-2.94
Cc1cccc(NC(=O)N2CCCn3cnc(CN4CCCC4)c3C2)c1,-3.65,8.11,-3.2,-1.77,3.91,0,12.4,-6.55,16.8,11,-4.14
Cc1cc(C(=O)NCc2cccnc2OC(C)C)no1,-2.03,8.11,-0.722,4.58,-5.19,4.41,3.42,27.8,6.4,13.6,-0.257
CC(=O)c1cccc(S(=O)(=O)N2CSCC2C(=O)NCC(F)(F)F)c1 (stereo not given),-3.05,3.8,7.23,3.21,-0.103,-7.1,10.5,2.46,9.38,22.8,-23.2
CCC1(CC)Cc2ccccc2-c2nc(NCCO)[nH]c(=O)c21,-5.77,10.5,29.9,1.17,-2.63,3.55,26.4,29.8,5.32,10.4,-13.3
CC(C)Nc1ncc(CN2C[C@@H](CN3CCC(O)CC3)[C@@H](CO)C2)cn1,-5.5,2.67,-4.76,7.2,2.43,-0.521,12.2,8.53,4.92,11.1,-8.5
Cc1nnc(C(C)N2CCN(Cc3ccc4c(c3)OCO4)CC2)o1 (stereo not given),-8,8.11,-13.4,7.45,-4.62,-4.01,-0.36,13.3,-0.493,-8.64,2.83
CCOc1nnc(CN2CCOC(CNc3cccnn3)C2)s1 (stereo not given),-1.03,20.8,-24.7,-0.385,2.43,-3.92,11.8,10.6,16.5,7.32,-11.3
CO[C@H]1CCN(c2ccc(C)nn2)[C@H]1Cc1cnn(C)c1,-5.98,2.7,-6.04,1.75,0.977,0.417,14.4,-17.9,9.9,11,-6.2
CN(C)C(=O)c1cnc2n1CCN(Cc1ccccc1)C2,1.01,13.3,6.19,-6.07,-7.87,8.62,15.2,0.000462,3.19,8.97,-5.59
COc1cccc(N2CCN(Cc3ncc[nH]3)CC2=O)c1,-0.114,6.94,-20.4,-7.16,-1.85,-0.442,12.3,-17.7,-2.1,10.3,-4.76
